Measurements reported in PubChem BioAssay (Tox21).
Inconclusive results are not listed. Calls of active or inactive are those of the source. Unless noted, calls follow the shape of the dose curve; as a rule, active = well fitted curve in the direction sought with a large enough effect in the repeat runs; inconclusive = weak or mixed curves; inactive = no such curve, though single readings can be large; an effect the other way counts as inactive or inconclusive.

Assays:
[1] = biological target: Androgen receptor (Homo sapiens) (UniProt P10275); test: qHTS assay to identify small molecule agonists of the androgen receptor (AR) signaling pathway in the presence of an antagonist (AID 1259381; calls by dose curve; also: nearly all actives have a fitted effect of over 15% in size)
In short: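 Here, 15-concentration compound series were pin-transferred onto MDA-kb2 MMTV-luciferase cells already dosed with nilutamide (3.0uM final). After 16hr at 37C, ONE-Glo was added and luminescence read 30min later at room temperature.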

[2] = qHTS assay to identify small molecule agonists of the sonic hedgehog signaling (Shh) pathway - cell viability counter screen (AID 1259366); also: nearly all actives have a fitted effect of over 50% in size
In short: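 In quantitative high-throughput format, 3T3 Gli1-Luc cells were exposed to compounds for 24hr and multiplexed for viability using CellTiter-Fluor, incubated 1hr at 37C before the fluorescence read.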

[3] = qHTS assay to identify small molecule antagonists of the sonic hedgehog signaling (Shh) pathway - cell viability counter screen (AID 1259367); also: nearly all actives have a fitted effect of over 55% in size
In short: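 After a 4 hr settling period, 3T3 Gli1-Luc cells were treated with DMSO-dissolved chemicals and conditioned medium, kept 24 hr at 37C in 5% CO2, and assayed for viability by CellTiter-Fluor fluorescence following 1 hr reagent incubation.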

[4] = qHTS assay to identify small molecule agonists of the sonic hedgehog signaling (Shh) pathway (AID 1259368; calls by dose curve;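 also: NIH/3T3-derived 3T3Gli1-Luc cells carrying a stable Gli1-driven firefly luciferase reporter; series mostly up to about 92 µM; nearly all actives have a fitted effect of over 15% in size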)
In short: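 Luminescent signal was taken as a measure of Gli1-controlled luciferase expression in stably transfected NIH/3T3-derived cells that had been treated for 24 hr with compounds delivered in DMSO.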

[5] = qHTS assay to identify small molecule antagonists of the sonic hedgehog signaling (Shh) pathway (AID 1259369; calls by dose curve; also: nearly all actives have a fitted effect of over 45% in size)
In short: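 Screening used 3T3Gli1-Luc cells at 2,000 per well, compounds delivered in DMSO, and conditioned medium as agonist stimulus; plates incubated 24hr at 37 C and 5% CO2 before a 30min luciferase step.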

[6] = biological target: Estrogen receptor beta (Homo sapiens) (UniProt Q92731); test: qHTS assay to identify small molecule antagonists of the estrogen receptor beta (ER-beta) signaling pathway (AID 1259378; active = well fitted inhibition curve with a large enough effect in the signal ratio in the repeat runs, not every such curve was filed as active; the % refers to the signal ratio)
In short: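 ER-beta-UAS-bla HEK293T (GripTite) cells in 2% charcoal-stripped FBS medium were preincubated 6 hr at 37C, dosed with compound, then stimulated with 1 nM E2 (final) for 16 hr; beta-lactamase reporter read by B/G FRET fluorescence after 2 hr substrate loading.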

[7] = qHTS assay to identify small molecule agonists of the androgen receptor (AR) signaling pathway in the presence of an antagonist - cell viability counter screen (AID 1259379);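 also: MDA-kb2 human breast cancer cells carrying an MMTV luciferase reporter; series mostly up to about 92 µM; nearly all actives have a fitted effect of over 25% in size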
In short: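 In MDA-kb2 cells (human breast carcinoma, MMTV-luciferase), compounds at 15 concentrations plus 3.0uM nilutamide; 16 hr, 37C, 0% CO2; CellTiter-Fluor fluorescence read for viability.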

[8] = qHTS assay to identify small molecule agonists of the estrogen receptor beta (ER-beta) signaling pathway - cell viability counter screen (AID 1259380); also: nearly all actives have a fitted effect of over 30% in size
In short: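 Viability of ER-beta-UAS-bla HEK293T cells was determined by CellTiter-Glo luminescence following 16 hr treatment with test compounds at 37C.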

[9] = qHTS assay to identify small molecule antagonists of the estrogen receptor beta (ER-beta) signaling pathway - cell viability counter screen (AID 1259382); also: series mostly up to about 92 µM; nearly all actives have a fitted effect of over 55% in size
In short: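 Tox21 10K library tested in qHTS format on ER-beta-bla HEK293T cells stimulated with 1nM E2; 16 hr treatment at 37C. Same-well CellTiter-Glo luminescence served as the cell viability measure.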

[10] = qHTS assay to identify small molecule agonists or antagonists of the thyroid stimulating hormone receptor (TSHR) signaling pathway - wild type cell line counter screen (AID 1259384; calls by dose curve)
In short: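 Wild-type HEK293 cells were plated 18 h at 37 C/5% CO2, pin-dosed with compound plus Ro20-1724 medium, held 30 min at room temperature, then given cAMP-d2 and anti-cAMP-cryptate; fluorescence was read after 1 h. Fifteen concentrations, triplicate.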

[11] = biological target: Thyrotropin receptor (Homo sapiens) (UniProt P16473); test: qHTS assay to identify small molecule antagonists of the thyroid stimulating hormone receptor (TSHR) signaling pathway (AID 1259385; calls by dose curve; also: nearly all actives have a fitted effect of over 20% in size)
In short: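 TSHR-HEK293 cells were plated and held 18 h at 37C/5% CO2, then given compound plus Ro20-1724 and stimulated with TSH at 1.5 ng/mL final. After 30 min at room temperature, cAMP was detected with cAMP-d2/anti-cAMP-cryptate (1 h) by fluorescence.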

[12] = qHTS assay to identify small molecule agonists of the estrogen receptor alpha (ER-alpha) signaling pathway in the presence of an antagonist - cell viability counter screen (AID 1259386);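 also: series mostly up to about 92 µM; cells exposed to compounds for 22 h at 37 °C before the viability read; nearly all actives have a fitted effect of over 30% in size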
In short: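 Fluorescent CellTiter-Fluor viability signal from VM7Luc4E2 cells, with the reagent added during the final hour of a 22hr compound exposure at 37C in the presence of 10.0nM ICI-182,780.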

[13] = biological target: Progesterone receptor (Homo sapiens) (UniProt P06401); test: qHTS assay to identify small molecule agonists of the progesterone receptor (PR) signaling pathway (AID 1346784; calls by dose curve; also: nearly all actives have a fitted effect of over 30% in size)
In short: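 Reporter assay, GripTite PR-UAS-bla HEK 293T cells: 16 hr exposure to DMSO-dissolved compounds at 37C, 5% CO2, in steroid-depleted (2% charcoal-stripped FBS) medium; beta-lactamase measured by FRET fluorescence.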

[14] = biological target: Progesterone receptor (Homo sapiens) (UniProt P06401); test: qHTS assay to identify small molecule antagonists of the progesterone receptor (PR) signaling pathway (AID 1346795; active = well fitted inhibition curve with a large enough effect in the signal ratio in the repeat runs, not every such curve was filed as active; the % refers to the signal ratio)
In short: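 Stimulus R5020 at 1 nM final; cells HEK293T PR-UAS-bla; medium with 2% charcoal-stripped FBS; compound exposure 16 hr at 37C, 5% CO2; detection by FRET beta-lactamase substrate, 2 hr, room temperature.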

[15] = qHTS assay to identify small molecule antagonists of the progesterone receptor (PR) signaling pathway - cell viability counter screen (AID 1346798); also: series mostly up to about 92 µM; nearly all actives have a fitted effect of over 50% in size
In short: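 In the same plates used for the beta-lactamase readout, cell viability of compound- and R5020-treated PR-UAS-bla HEK293T cells (16 hr, 37C) was assessed by CellTiter-Glo luminescence.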

[16] = qHTS assay to identify small molecule antagonists of the TGF-beta/Smad signaling pathway - cell viability counter screen (AID 1346824); also: nearly all actives have a fitted effect of over 50% in size
In short: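 SBE-bla HEK 293T cells were plated overnight at 37 C, then given compounds in DMSO plus TGF-beta1 (added as 0.25 ng/mL solution) for 5 hr. After the bla read, CellTiter-Glo was added to the same wells and luminescence read after 30 min at room temperature.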

[17] = qHTS assay to identify small molecule agonists of the TGF-beta/Smad signaling pathway - cell viability counter screen (AID 1346829); also: top concentration of the series differs between compounds; nearly all actives have a fitted effect of over 45% in size
In short: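 Same-well cytotoxicity: CellTiter-Glo added after the 2 hr room-temperature beta-lactamase substrate step, luminescence measured 30 min later; cells had 5 hr of compound at 37 C.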

[18] = biological target: Estrogen receptor (Homo sapiens) (UniProt P03372); test: qHTS assay to identify small molecule agonists of the estrogen receptor alpha (ER-alpha) signaling pathway in the presence of an antagonist (AID 1259383; calls by dose curve; also: top concentration of the series differs between compounds; nearly all actives have a fitted effect of over 15% in size)
In short: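 In VM7Luc4E2 cells, 4,000 per well, compounds at 15 concentrations were co-incubated 22hr at 37C with 10.0nM final ICI-182,780. Luminescence from the stably transfected 4×ERE-luciferase reporter was recorded 30min after ONE-Glo addition.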

[19] = qHTS assay to identify small molecule agonists of the progesterone receptor (PR) signaling pathway - cell viability counter screen (AID 1346799; calls by dose curve; also: nearly all actives have a fitted effect of over 45% in size)
In short: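 Multiplexed viability read: CellTiter-Glo luminescence, 30 min RT, following LiveBLAzer FRET measurement on PR-UAS-bla HEK293T cells exposed to compounds 16 hr.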

[20] = biological target: Estrogen receptor beta (Homo sapiens) (UniProt Q92731); test: qHTS assay to identify small molecule agonists of the estrogen receptor beta (ER-beta) signaling pathway (AID 1259377; active = well fitted activation curve with a large enough effect in the signal ratio in the repeat runs, not every such curve was filed as active; the % refers to the signal ratio)
In short: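 Reporter cells (HEK293T, ER-beta-UAS-bla) receive compounds or DMSO after a 6 hr pre-incubation. They then incubate 16 hr at 37C/5% CO2, and fluorescence from LiveBLAzer B/G substrate is measured after 2 hours at room temperature.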

Measured: Potency

Sequence of Estrogen receptor beta (Homo sapiens) (Q92731 whole entry, looked up): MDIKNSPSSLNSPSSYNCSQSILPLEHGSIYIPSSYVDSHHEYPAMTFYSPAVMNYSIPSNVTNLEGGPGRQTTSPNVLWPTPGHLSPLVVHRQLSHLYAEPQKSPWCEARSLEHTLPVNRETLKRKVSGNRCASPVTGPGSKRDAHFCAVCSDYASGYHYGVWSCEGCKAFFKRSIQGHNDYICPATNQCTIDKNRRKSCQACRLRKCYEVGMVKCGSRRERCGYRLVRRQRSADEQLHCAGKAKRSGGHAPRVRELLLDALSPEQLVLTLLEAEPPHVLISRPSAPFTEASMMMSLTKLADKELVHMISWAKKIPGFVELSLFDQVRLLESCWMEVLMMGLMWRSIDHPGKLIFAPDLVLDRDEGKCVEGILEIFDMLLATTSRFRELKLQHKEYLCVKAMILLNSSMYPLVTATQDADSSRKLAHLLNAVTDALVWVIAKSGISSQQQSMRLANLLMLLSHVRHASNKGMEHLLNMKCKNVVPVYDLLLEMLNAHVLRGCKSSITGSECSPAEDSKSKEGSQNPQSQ
Sequence of Progesterone receptor (Homo sapiens) (P06401 whole entry, looked up): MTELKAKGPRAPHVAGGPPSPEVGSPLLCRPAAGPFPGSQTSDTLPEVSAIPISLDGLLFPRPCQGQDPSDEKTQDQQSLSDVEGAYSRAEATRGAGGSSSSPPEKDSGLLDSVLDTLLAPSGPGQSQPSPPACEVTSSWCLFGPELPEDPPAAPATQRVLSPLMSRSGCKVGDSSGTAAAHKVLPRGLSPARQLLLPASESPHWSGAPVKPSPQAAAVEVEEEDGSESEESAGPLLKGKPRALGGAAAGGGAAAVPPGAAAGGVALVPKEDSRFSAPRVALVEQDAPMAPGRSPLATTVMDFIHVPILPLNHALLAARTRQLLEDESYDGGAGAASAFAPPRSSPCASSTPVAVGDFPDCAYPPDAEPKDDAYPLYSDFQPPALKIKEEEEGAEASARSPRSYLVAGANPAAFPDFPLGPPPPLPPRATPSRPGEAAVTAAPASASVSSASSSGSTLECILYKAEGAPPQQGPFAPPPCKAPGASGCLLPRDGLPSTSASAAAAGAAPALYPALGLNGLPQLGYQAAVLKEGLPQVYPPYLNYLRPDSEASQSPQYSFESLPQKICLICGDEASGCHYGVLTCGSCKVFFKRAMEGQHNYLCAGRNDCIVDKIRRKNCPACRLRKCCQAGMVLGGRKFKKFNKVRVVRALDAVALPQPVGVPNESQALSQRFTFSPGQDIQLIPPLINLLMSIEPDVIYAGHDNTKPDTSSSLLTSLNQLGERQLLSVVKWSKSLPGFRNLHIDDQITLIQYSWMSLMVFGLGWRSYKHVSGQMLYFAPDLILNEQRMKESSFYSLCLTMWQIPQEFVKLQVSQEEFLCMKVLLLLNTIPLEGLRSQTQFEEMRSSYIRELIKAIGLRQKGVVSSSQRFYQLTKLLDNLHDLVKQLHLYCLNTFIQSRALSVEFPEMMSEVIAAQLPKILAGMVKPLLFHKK
Sequence of Estrogen receptor (Homo sapiens) (P03372 whole entry, looked up): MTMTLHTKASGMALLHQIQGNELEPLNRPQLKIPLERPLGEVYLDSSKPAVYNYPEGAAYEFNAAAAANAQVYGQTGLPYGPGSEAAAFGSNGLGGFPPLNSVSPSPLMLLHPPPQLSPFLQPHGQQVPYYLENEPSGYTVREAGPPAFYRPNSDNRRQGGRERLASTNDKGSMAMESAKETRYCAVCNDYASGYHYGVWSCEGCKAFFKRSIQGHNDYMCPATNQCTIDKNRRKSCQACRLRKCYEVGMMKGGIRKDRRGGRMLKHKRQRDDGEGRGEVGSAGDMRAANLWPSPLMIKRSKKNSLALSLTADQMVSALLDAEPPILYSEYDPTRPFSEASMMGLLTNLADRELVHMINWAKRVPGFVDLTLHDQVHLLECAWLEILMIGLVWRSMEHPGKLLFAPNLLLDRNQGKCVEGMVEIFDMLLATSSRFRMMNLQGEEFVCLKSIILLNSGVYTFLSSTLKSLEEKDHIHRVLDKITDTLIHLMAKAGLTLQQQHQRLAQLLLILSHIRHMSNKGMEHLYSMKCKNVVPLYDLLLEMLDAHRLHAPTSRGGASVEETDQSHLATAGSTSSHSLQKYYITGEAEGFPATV
Sequence of Thyrotropin receptor (Homo sapiens) (P16473 whole entry, looked up): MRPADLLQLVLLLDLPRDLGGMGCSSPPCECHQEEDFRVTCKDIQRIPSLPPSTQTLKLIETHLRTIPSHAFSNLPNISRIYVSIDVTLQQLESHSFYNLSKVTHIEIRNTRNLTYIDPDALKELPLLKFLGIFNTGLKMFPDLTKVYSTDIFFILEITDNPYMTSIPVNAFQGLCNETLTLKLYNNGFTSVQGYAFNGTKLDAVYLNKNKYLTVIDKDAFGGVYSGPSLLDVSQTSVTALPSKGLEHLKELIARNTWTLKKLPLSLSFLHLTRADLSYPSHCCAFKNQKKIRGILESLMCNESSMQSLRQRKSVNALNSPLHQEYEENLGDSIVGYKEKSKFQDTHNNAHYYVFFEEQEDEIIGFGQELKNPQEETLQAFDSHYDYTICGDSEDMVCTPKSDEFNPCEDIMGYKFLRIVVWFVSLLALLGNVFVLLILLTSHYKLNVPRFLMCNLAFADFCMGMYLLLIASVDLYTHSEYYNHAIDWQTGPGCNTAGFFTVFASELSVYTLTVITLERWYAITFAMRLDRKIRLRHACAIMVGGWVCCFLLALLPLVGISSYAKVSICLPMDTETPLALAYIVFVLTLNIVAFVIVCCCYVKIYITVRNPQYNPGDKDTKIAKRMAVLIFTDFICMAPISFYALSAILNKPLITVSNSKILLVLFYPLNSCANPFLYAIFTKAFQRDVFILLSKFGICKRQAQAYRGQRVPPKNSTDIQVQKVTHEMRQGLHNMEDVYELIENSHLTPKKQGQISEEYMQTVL
Sequence of Androgen receptor (Homo sapiens) (P10275 whole entry, looked up): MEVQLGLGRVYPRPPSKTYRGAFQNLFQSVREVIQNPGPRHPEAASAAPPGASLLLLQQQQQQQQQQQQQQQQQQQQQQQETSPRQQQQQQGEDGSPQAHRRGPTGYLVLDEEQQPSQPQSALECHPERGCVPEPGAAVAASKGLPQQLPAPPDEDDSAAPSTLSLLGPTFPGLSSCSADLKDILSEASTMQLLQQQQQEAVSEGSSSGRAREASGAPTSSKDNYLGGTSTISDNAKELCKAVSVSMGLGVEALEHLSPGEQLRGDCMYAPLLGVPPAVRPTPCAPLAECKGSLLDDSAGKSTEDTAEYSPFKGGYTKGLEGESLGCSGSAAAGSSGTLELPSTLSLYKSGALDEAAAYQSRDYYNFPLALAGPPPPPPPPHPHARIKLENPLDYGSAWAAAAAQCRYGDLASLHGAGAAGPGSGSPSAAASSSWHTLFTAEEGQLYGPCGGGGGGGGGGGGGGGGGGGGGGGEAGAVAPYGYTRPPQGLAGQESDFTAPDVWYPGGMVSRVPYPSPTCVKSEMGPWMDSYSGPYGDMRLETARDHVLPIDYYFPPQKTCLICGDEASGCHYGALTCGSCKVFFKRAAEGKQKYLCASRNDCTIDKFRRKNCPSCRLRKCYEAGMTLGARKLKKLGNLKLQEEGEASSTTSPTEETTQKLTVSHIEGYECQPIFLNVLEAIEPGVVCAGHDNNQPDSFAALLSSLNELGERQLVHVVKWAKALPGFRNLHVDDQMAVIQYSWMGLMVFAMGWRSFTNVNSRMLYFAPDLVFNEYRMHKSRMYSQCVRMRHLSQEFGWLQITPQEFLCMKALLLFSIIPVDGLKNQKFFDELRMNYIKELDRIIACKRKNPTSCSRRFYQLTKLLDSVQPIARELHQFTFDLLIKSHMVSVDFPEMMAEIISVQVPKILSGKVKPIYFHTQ

N[C@H]1C(O)O[C@H](CO)[C@@H](O)[C@@H]1O (some centres undefined)
inactive: [1]

CCCCCCC(=O)c1ccccc1
not listed: [1] | [18] | [19] | [20]
inactive: all other assays above

C=CCn1cc[n+](C)c1
not listed: [1] | [10] | [15] | [20]
inactive: all other assays above

CC/C=C\CCOC(=O)c1ccccc1
not listed: [6] | [10] | [13] | [14] | [17] | [20]
inactive: all other assays above

CC(C)(O)c1ccc(C(C)(C)O)cc1
not listed: [1] | [6] | [15] | [20]
inactive: all other assays above

CCN(CC)CC
not listed: [1] | [6] | [20]
inactive: all other assays above

CC(C)c1cc(C(C)C)cc(C(C)C)c1
not listed: [1] | [7] | [8] | [10] | [11] | [16]
inactive: all other assays above
